Screening data deposited in PubChem by Broad Institute.
This is a sample that favours compounds with a hit; in the whole collection about 2.2% have one here.
PfHsp90 yeast 2 = reduces growth (ATP signal) of yeast expressing P. falciparum Hsp90; S. cerevisiae expressing PfHsp90, BacTiter-Glo ATP, 48 h; yeast lacking PDR1 and PDR3 efflux regulators; inhibition, % at 9.4 µM; 0.32% of 310,000 active;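 active = every replicate shows inhibition above about 80%, whatever the replicate mean, limit read from the data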
Shn3 inh set2 = reduces Shn3 3'UTR luciferase signal in osteoblasts. 0.52% of 360,000 active. Clone20 osteoblast Shn3 3'UTR firefly luciferase, 24 h. AID 588674. inhibition, % at 12.5 µM;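 active = mean inhibition of at least 75% with every replicate also reaching 75%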
CSC inhib = blocks cancer stem cells. 1.1% of 300,000 active. inhibition, % at 7.5 µM. cancer stem cell-like cells viability, luminescence; in the data active = inhibition above about 75%; tested in HMLE shEcad cells
Beta cell apopt = blocks beta cell apoptosis. 0.8% of 300,000 active. INS-1E cytokine-induced death, ATP luminescence, 48 h; percent of positive-control rescue, neutral wells zero. protection from apoptosis, % (concentration not given with the values);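 active = Every replicate reaches about 75%, or at least half do and their mean reaches it too, limit read from the data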;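 also: higher means more ATP so stronger rescue from cytokine killing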
Calb FLC = affects C. albicans growth with fluconazole; C. albicans CaCi-2 (fluconazole-resistant clinical isolate) + fluconazole, Alamar Blue growth, 48 h; growth inhibition, % (concentration not given with the values); 0.57% of 300,000 active; AID 1979;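 active = growth inhibition above about 58% in most replicates, limit read from the data, passing the limit was not always enough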;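 also: all wells also contain fluconazole at 8 µg/ml as a sub-toxic cotreatment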
Large screens that a line does not name were inactive.

O=C(/C=C/c1ccncc1)c1ccc2c(c1)OCCO2	Calb FLC 66.6
CCCCCCSc1ccc(-c2nc3cnccn3c2NCCCC)cc1	CSC inhib 104.8 (no result: Calb FLC)
Cc1ccc(NC(=O)NC2CCCCC2)c(C)c1	none
Cc1ccc(-c2nc3ncccc3o2)cc1NC(=O)c1ccc2c(c1)OCO2	none (no result: CSC inhib, Beta cell apopt, Calb FLC)
COc1ccc(OC)c(-n2c(CN3CCC(C(N)=O)CC3)nc3ccccc3c2=O)c1	Calb FLC 117.3
Cc1nn(Cc2c(Cl)cccc2Cl)c(C)c1NC(=O)c1cn(-c2ccccc2)nc1-c1ccccc1	Shn3 inh set2 88, CSC inhib 165, Beta cell apopt 106
ON=Cc1ccnc2ccccc12	none (no result: PfHsp90 yeast 2, CSC inhib, Beta cell apopt, Calb FLC)
CCC(C)NC(=O)Nc1ccc(Br)cc1 (stereo not given)	none
Cc1cccc(C)c1NC(=O)NC1(C(=O)N2CCOCC2)CCCCC1	none
O=C(NCc1ccc(F)cc1)c1ccc(CS(=O)(=O)Cc2ccc(F)cc2)o1	none
COC(=O)[C@H](CC(C)C)N(Cc1ccccc1)S(=O)(=O)N(Cc1ccccc1)[C@@H](CC(C)C)C(=O)OC	Beta cell apopt 121.4 (no result: Calb FLC)
Cn1nc(C(C)(C)C)cc1C(=O)NCc1ccc2c(c1)OCO2	Shn3 inh set2 90.1, Beta cell apopt 117.3
CCOc1ccc(N(CC(=O)N2CCC(Cc3ccccc3)CC2)S(C)(=O)=O)cc1	none
CC(OC(=O)c1ccc(S(C)(=O)=O)c([N+](=O)[O-])c1)C(=O)NC1C2CC3CC(C2)CC1C3 (stereo not given)	Shn3 inh set2 98.1 (no result: PfHsp90 yeast 2, CSC inhib, Beta cell apopt, Calb FLC)
COc1ccccc1N1CCN(Cc2cc(Br)c(O)c3ncccc23)CC1	CSC inhib 77, Beta cell apopt 102, Calb FLC 88
COc1ccc([C@@H]2CC=C(C(=O)O)[C@H](c3ccc(Cl)cc3)N2S(=O)(=O)c2ccc(C)cc2)cc1OC	none (no result: Calb FLC)
CCCOc1cccc(-c2cc(C(=O)NNC(=S)NCC)c3ccccc3n2)c1	Calb FLC 84
CCOC(=O)c1c(NC(=O)CSc2nnc(C)o2)sc(C)c1C	none
O=C(CCSc1ccccc1)N1CCN(c2ccccc2)CC1	none
OCCCCNCc1ccc(OCc2ccc(Cl)cc2Cl)cc1	CSC inhib 91
CC(C)NC1=C(Cl)C(=O)c2ccccc2C1=O	none
Cc1ccc2nc(NC(=O)c3ccccn3)sc2c1	CSC inhib 84, Beta cell apopt 79
Cc1cc(C)c2c(=O)n3c(nc2c1)C(Cc1ccc(O)cc1)NC(=O)c1cc2ccccc2cc1-3 (stereo not given)	none (no result: PfHsp90 yeast 2, CSC inhib, Beta cell apopt, Calb FLC)
O=c1[nH]c2ccccc2c(O)c1-c1cc2ccccc2oc1=O	none (no result: PfHsp90 yeast 2, Shn3 inh set2)
CSc1ccc(S(=O)(=O)Nc2ccc(N3CCOCC3)c(Cl)c2)cc1	Beta cell apopt 104
O=C(/C=C/c1cccs1)Nc1cccc(NC(=O)/C=C/c2cccs2)n1	none
COc1cc(OC)c(C#N)c(S(=O)(=O)Cc2ccccc2)c1	none (no result: Calb FLC)
Cc1cc2cc(CN3C(=O)c4ccccc4C3=O)ccc2n1C	Beta cell apopt 99.7
Cc1cc(NC(=O)Nc2ccc(OCc3ccccc3)cc2)n(C)n1	none
COc1ccc(NC(=O)c2c(-c3ccccc3Cl)noc2C)c(OC)c1	none (no result: CSC inhib, Beta cell apopt)
O=C(Nc1cccc(F)c1)c1ccc2ncsc2c1	Calb FLC 111 (no result: CSC inhib, Beta cell apopt)
COc1nccnc1NS(=O)(=O)c1ccc(NC(=O)c2cccc(C)c2)cc1	none
O=C(NCCNC(=O)C(c1ccccc1)c1ccccc1)c1ccco1	Calb FLC 111 (no result: Beta cell apopt)
C[C@@H]1CN([C@H](C)CO)C(=O)c2cc(Br)cnc2O[C@@H]1CN(C)C(=O)NC1CCCC1	none (no result: PfHsp90 yeast 2, CSC inhib, Beta cell apopt, Calb FLC)
C/C(=N\O)c1cc(Cl)cc(Cl)c1O	Calb FLC 76.7
C/C(=N\NC(=S)Nc1ccc(F)cc1)c1ccc2c(c1)OCCO2	CSC inhib 76
CC(C)c1ccc(/C=N/Nc2ccc(C(=O)O)cc2)cc1	Calb FLC inconclusive
Cc1ccc(CN(CC(O)COc2cccc3[nH]cc(C)c23)C(C)(C)C)cc1 (stereo not given)	CSC inhib 76
COc1ccc(OC)c(S(=O)(=O)Nc2cccc3ccc(O)cc23)c1	none
O=[N+]([O-])c1cc(O)c2ncccc2c1	Calb FLC 105 (no result: PfHsp90 yeast 2, Shn3 inh set2, Beta cell apopt)
Cc1c(N=Cc2cccs2)c(=O)n(-c2ccccc2)n1C	none
O=C1C(Br)=C(c2ccccc2)C(c2ccccc2)=C1c1ccccc1	Shn3 inh set2 98 (no result: CSC inhib, Beta cell apopt, Calb FLC)
Cc1oc(C(C)(C)C)cc1C(=O)NCc1ccc2c(c1)OCO2	none
Cc1cc(C(=O)NC2CCCc3c2cnn3-c2ccc(C)c(C)c2)n(C)n1 (stereo not given)	Shn3 inh set2 88, Beta cell apopt 110
O=C(Cc1ccccc1)Nc1ccccc1C(=O)NCC1CCCO1 (stereo not given)	none
O=C(N=C1SC2CS(=O)(=O)CC2N1c1ccc(Cl)cc1Cl)C1CC1 (stereo not given)	none
COc1ccc(-c2csc(N3CCN(c4cc(C)nc5ccccc45)CC3)n2)cc1OC	CSC inhib 95
O=C(Nc1cccc([N+](=O)[O-])c1)c1ccc([N+](=O)[O-])o1	none (no result: PfHsp90 yeast 2, CSC inhib, Beta cell apopt, Calb FLC)
O=C(CCSc1ccc(Cl)cc1)N1CCN(c2ccc(O)cc2)CC1	CSC inhib 106.2
CC1(C(=O)Nc2ccccc2F)CCN1C(=O)Cc1ccc(-c2ccccc2)cc1 (stereo not given)	none (no result: PfHsp90 yeast 2, CSC inhib, Beta cell apopt, Calb FLC)
